FLuc counter: qHTS profiling assay for firefly luciferase inhibitor/activator using purifed enzyme and Km concentrations of substrates (counterscreen for miR-21 project). 6.9% of 360,000 active. Luciferin 4-monooxygenase (Photinus pyralis), P08659. purified FLuc, Km substrates, luminescence inhibition. Potency, µM (top dose mostly 57.5 µM), inactives show at the highest dose activity change, negative = inhibition, actives largely listed as inhibitors;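 further: plate controls were vehicle for no effect and reference inhibitor for full effect; nearly all actives have a fitted effect of over 55% in size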
Target sequence (P08659 whole entry, looked up): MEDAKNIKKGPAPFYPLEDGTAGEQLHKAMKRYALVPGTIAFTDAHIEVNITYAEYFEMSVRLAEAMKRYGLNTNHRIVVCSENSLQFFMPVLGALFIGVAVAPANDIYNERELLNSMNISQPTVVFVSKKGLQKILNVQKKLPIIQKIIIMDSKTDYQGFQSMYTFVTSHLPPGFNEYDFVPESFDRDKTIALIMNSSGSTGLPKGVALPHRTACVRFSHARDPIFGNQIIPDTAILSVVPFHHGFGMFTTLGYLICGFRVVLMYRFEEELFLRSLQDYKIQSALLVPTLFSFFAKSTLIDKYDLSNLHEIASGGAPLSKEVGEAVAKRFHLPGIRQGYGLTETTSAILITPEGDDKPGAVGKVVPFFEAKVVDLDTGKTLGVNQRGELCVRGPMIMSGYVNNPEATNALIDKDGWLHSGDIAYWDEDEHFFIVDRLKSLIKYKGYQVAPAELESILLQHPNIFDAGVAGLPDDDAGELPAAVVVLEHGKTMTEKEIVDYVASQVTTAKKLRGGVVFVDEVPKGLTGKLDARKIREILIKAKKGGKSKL
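Purified P. pyralis luciferase (10nM final) with 10uM D-luciferin and 10uM ATP (Km levels) in 50mM Tris acetate pH 7.5, 10mM Mg acetate, 0.01% Tween-20, 0.05% BSA; qHTS 6-point titration, ~60 µM downward; luminescence read.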
ELG1 repair inh: qHTS screen for small molecules that inhibit ELG1-dependent DNA repair in human embryonic kidney (HEK293T) cells expressing luciferase-tagged ELG1 | HEK293T ELG1-luciferase reporter, luminescence, 16 h; DNA damage induced by 5-fluorouridine | Potency, µM (doses to about 46.1 µM), for inactives: top-dose activity change, negative = inhibition, hits mostly inhibitors | 2.3% of 330,000 active; further: on the % scale 0 is the no-effect control and ±100 the full control effect; nearly all actives have a fitted effect of over 55% in size
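Reporter activity after DNA damage by 5-fluorouridine is monitored. Compound-treated cells incubate 16 hr at 37 °C, then ONE-Glo is added for 30 min before luminescence reading.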
SMN2 splice enh: qHTS Assay for Enhancers of SMN2 Splice Variant Expression. HEK293 SMN2-luciferase splicing reporter, luminescence, 30-36 h. AID 1458, 2008. Potency, µM (top dose mostly 46.1 µM), inactives show at the highest dose activity change, positive = activation, hits mostly activators. 2.8% of 210,000 active; further: % of control where 0% means no effect; nearly all actives have a fitted effect of over 55% in size
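qHTS luciferase splicing reporter: luminescence rises when SMN2 exon 7 is included in transfected HEK293 cells. Compound exposure lasted 30-36 h at 37C, with 4.5 mM final sodium butyrate as control, followed by a ONE-Glo read.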
ELG1 genotoxic: qHTS screen for small molecules that induce genotoxicity in human embryonic kidney (HEK293T) cells expressing luciferase-tagged ELG1 | HEK293T ELG1-luciferase reporter, luminescence, 16 h | Potency, µM (series often up to 46 µM), for inactives: at the highest dose activity change, positive = activation, most hits filed as activators | 1.3% of 330,000 active | AID 504466, 2011; further: % of control where 0% means no effect; nearly all actives have a fitted effect of over 60% in size
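Step 1: seed 2,000 HEK293T ELG1-luciferase cells per well. Step 2: add compound or DMSO, incubate 16 hr at 37 °C. Step 3: ONE-Glo, 30 min at room temperature, read luminescence.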
NPC1 promoter act: qHTS Assay for NPC1 Promoter Activators. Huh7 NPC1 promoter luciferase reporter, 24 h. Potency, µM (titrated, usually from 9.22 µM), inactives show at the highest dose activation, usual class: activators. 2.4% of 320,000 active. AID 485313, 2010; further: % of control where 0% means no effect; nearly all actives have a fitted effect of over 60% in size
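Luciferase expression driven by the NPC1 promoter was measured in stably transfected Huh7 cells after a 24 h compound incubation, using a luciferase reagent and a luminescence read.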
Rab9 prom act: qHTS Assay for Rab9 Promoter Activators. Huh7 Rab9 promoter-luciferase reporter, luminescence, 24 h. AID 485297, 2010. 2.8% of 320,000 active. Potency, µM (series often up to 9.22 µM), for inactives: top-dose activation, negative = inhibition, usual class: activators; further: % of control where 0% means no effect; nearly all actives have a fitted effect of over 60% in size
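Promoter activation is measured as luciferase luminescence in Huh7 cells stably transfected with a Rab9 promoter–luciferase construct, following 24 h compound exposure at 37 °C and 10 min reagent incubation at ambient temperature.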
An asterisk follows results filed as active; ? = inconclusive; nt = no result shown; [ ] = remark or other dose. Hits are enriched below; roughly 9.4% of the tested compounds scored in any of these assays. The call rests on the fitted dose curve; in most records, active means well fitted curve in the direction sought with a large enough effect; inconclusive means small, poorly fitted or top-dose-only effect, or another doubt; inactive means no such curve, though single readings can be large; an effect the other way counts as inactive or inconclusive. Potency means the concentration at half of the fitted maximal effect.

SMILES	FLuc counter	ELG1 repair inh	SMN2 splice enh	ELG1 genotoxic	NPC1 promoter act	Rab9 prom act
CCc1sc(C(=O)N2CCc3ccccc32)cc1C	1.9µM*	?	8.9µM*	1.8µM*	1.1µM*	0.35µM*
COc1ccccc1CNc1nc(-c2ccco2)nn1C(=O)c1ccccc1[N+](=O)[O-]	0%	nt	nt	nt	nt	nt
Cc1ccccc1CN1CCN(CC(=O)NCc2ccccc2Cl)C1=O	-16%	nt	nt	nt	nt	nt
COc1ccccc1N1CCN(C(=O)C(CCSC)NS(=O)(=O)c2ccc3c(c2)oc(=O)n3C)CC1 (stereo not given)	-4%	nt	nt	nt	nt	nt
CCOC(=O)C(C)n1nc(/C=C/c2ccc(OC)cc2)ccc1=O (stereo not given)	-13%	19%	7%	3%	8%	-6%
C=C1CC[C@H](O)C/C1=C/C=C1\CCC[C@]2(C)C([C@H](C)CC[C@@H](O)C(C)(C)O)CC[C@@H]12 (stereo not given in full)	nt	nt	-4%	nt	nt	nt
O=C1c2cccc3c(O)ccc(c23)C(=O)N1c1ccc(Cl)cc1	17µM*	?	nt	6%	3.5µM*	0.79µM*
CC(C)(C)n1cnc2cc(NC(=O)c3ccco3)ccc21	9.5µM*	?	nt	?	0.28µM*	0.71µM*
COc1ccc(/C=N/NC(=O)c2sc(C)nc2C)cc1	?	5%	26%	2%	-9%	-2%
Oc1oc(-c2cccc3ccccc23)nc1/C=N/c1nccs1	3%	13%	3%	4%	-6%	0%
CC1CCc2c(sc(NC(=O)c3ccccc3C(=O)O)c2C#N)C1 (stereo not given)	21µM*	?	nt	?	?	?
CN(c1ncnc2onc(-c3cccc(Cl)c3)c12)C1CCCCC1	-17%	nt	2%	nt	nt	nt
CCCn1nc2cc(C(=O)NCc3ccc(C)cc3)ccc2c1OCC	-11%	8%	0%	0%	-3%	-6%
CC(=O)Nc1cccc(-c2cn3cccnc3n2)c1	-2%	nt	nt	nt	nt	nt
COc1cccc(S(=O)(=O)Nc2ccc(C(=O)N3CCN(C(=O)c4ccco4)CC3)cc2)c1	2%	18µM*	-33%	-5%	-4%	0%
CCOC(=O)Nc1nc(-c2ccc(F)cc2F)cs1	19µM*	?	26%	14%	?	?
CCn1c(SC)nc2c([nH]c3ccccc32)c1=O	-9%	nt	nt	nt	nt	nt
Cc1cccc(C(=O)NNC2=C(C(=O)C(F)(F)F)CCC2)c1O	?	21µM*	-97%	-23%	-3%	-8%
COc1ccccc1-n1c(C)cc(/C=C2\C(=N)N3N=C(CC(=O)N4CCOCC4)SC3=NC2=O)c1C	24µM*	-6%	nt	7%	4%	-2%
COc1cccc(/C=C2\SC(=O)N(CC(=O)NC3C=CS(=O)(=O)C3)C2=O)c1 (stereo not given)	27µM*	?	nt	-7%	-4%	6%
CCN(CC)S(=O)(=O)c1ccc(N2CCOCC2)c(NC(=O)c2cc(C)cc(C)c2)c1	0%	8.2µM*	4%	-3%	-2%	12%
Oc1ccc(C=Nc2ccc(N3CCOCC3)cc2)c(O)c1	17µM*	-11%	4%	-1%	11%	-4%
COc1cccc(-c2nn(-c3ccccc3)cc2/C=C\C(=O)c2cccs2)c1	7.6µM*	?	-74%	-5%	-2%	-48%
Cc1cc(C)cc(NC(=O)C(NS(=O)(=O)c2cccc3nsnc23)c2ccccc2)c1 (stereo not given)	?	nt	15%	nt	nt	nt
COCCNC(=O)Nc1cc(C(=O)NCc2ccc(C(C)C)cc2)ccc1N1CCCC1	-15%	nt	nt	nt	nt	nt
O=C(Nc1nnc(-c2ccc(Cl)cc2)o1)c1cccc(N2C(=O)CCC2=O)c1	12µM*	13%	12%	1%	2%	1%
Cn1cnc2c(=O)oc3ccc(S(=O)(=O)N4CCN(c5cccc(C(F)(F)F)c5)CC4)cc3c21	-2%	nt	nt	nt	nt	nt
